Data on 79 compounds can be found in the antibiotic and cytotoxicity screens of Wong et al. (2023).

The whole screen tested about 39,000 compounds, of which about 3,300 (8.5%) were called active. The full list was thinned out, with actives kept by preference.

In the experiment the test system is HepG2. Kind of experiment: cytotoxicity call (relative viability < 0.9). The settings on record: 10 µM.
On to `O=C(C[C@H]1CC[C@@H]2[C@H](COC[C@@H](O)CN2S(=O)(=O)c2ccccc2)O1)N1CCOCC1`, for which the cytotoxicity call was “inactive”.

On to `Cc1cc(C(C)(C)C)c(O)c(C(C)(C)C)c1`, for which the cytotoxicity call was “active”.

Consider `CCS(=O)(=O)NCC[C@H]1CC[C@H](NC(=O)Cc2ccccn2)[C@@H](CO)O1`, for which the cytotoxicity call is “inactive”.

On to `C[C@@H]1CN([C@@H](C)CO)C(=O)c2cc(NC(=O)C3CCCCC3)ccc2O[C@@H](C)CCCCO[C@@H]1CN(C)Cc1ccc(C(F)(F)F)cc1`, for which the cytotoxicity call is “inactive”.

As for `C[C@H]1CN([C@@H](C)CO)C(=O)CCCn2cc(nn2)CO[C@H]1CN(C)S(=O)(=O)c1ccc(-c2ccccc2)cc1`, the cytotoxicity call was “inactive”.

Take `Cc1cc(-c2ccc(NN=C3C=Cc4c(S(=O)(=O)O)cc(S(=O)(=O)O)c(N)c4C3=O)c(C)c2)ccc1NN=C1C=Cc2c(S(=O)(=O)O)cc(S(=O)(=O)O)c(N)c2C1=O`: the cytotoxicity call is “active”.

On to `C[C@@H]1CN([C@H](C)CO)C(=O)c2cc(NC(=O)C3CCCCC3)ccc2O[C@@H](C)CCCCO[C@@H]1CN(C)Cc1ccc2c(c1)OCO2`, for which the cytotoxicity call was “active”.

`O=C(C[C@@H]1C[C@@H]2c3cc(NC(=O)C4CCOCC4)ccc3O[C@@H]2[C@@H](CO)O1)NCCN1CCCCC1`: the cytotoxicity call is “inactive”.

Turning to `CCC(=O)N(C)C[C@H]1Oc2ncc(C#C[C@@H](C)O)cc2C(=O)N([C@@H](C)CO)C[C@H]1C`, the cytotoxicity call is “inactive”.

With `C[C@H]1CCCCO[C@@H](CN(C)S(=O)(=O)c2ccccc2)[C@@H](C)CN([C@@H](C)CO)C(=O)c2cc(NC(=O)NC3CCCCC3)ccc2O1`, the cytotoxicity call is “inactive”.

On to `C[C@@H]1CN([C@H](C)CO)S(=O)(=O)c2ccc(C#CC3CC3)cc2O[C@H]1CN(C)Cc1ccc(F)cc1`, for which the cytotoxicity call is “active”.

For the compound `C/C=C/C(=O)N1CCC=CC1=O`, the cytotoxicity call was “inactive”.

For `C[C@H]1CN([C@@H](C)CO)C(=O)Cc2cc(NC(=O)C3CC3)ccc2O[C@H]1CN(C)S(=O)(=O)c1ccc(Cl)cc1`, the cytotoxicity call is “active”.

Take `C[C@@H]1CN([C@@H](C)CO)C(=O)c2cc(NC(=O)Cc3ccccc3)ccc2O[C@@H](C)CCCCO[C@@H]1CN(C)S(=O)(=O)c1cccs1`: the cytotoxicity call was “inactive”.

As for `C[C@@H]1CN([C@H](C)CO)C(=O)Cc2cc(NC(=O)Nc3ccc(C(F)(F)F)cc3)ccc2O[C@H]1CN(C)S(=O)(=O)c1ccc(Cl)cc1`, the cytotoxicity call was “inactive”.

On to `C[C@@H]1CN([C@@H](C)CO)C(=O)Cc2cc(NC(=O)Nc3cccc4ccccc34)ccc2O[C@H]1CN(C)Cc1ccc(Cl)c(Cl)c1`, for which the cytotoxicity call was “inactive”.

Regarding `Cc1ccc(S(=O)(=O)Nc2cccc3c2O[C@@H](CN(C)C(=O)Nc2cccc4ccccc24)[C@H](C)CN([C@@H](C)CO)C3=O)cc1`, the cytotoxicity call is “inactive”.

In the case of `NC[C@H](c1ccco1)N1CCc2ccccc2C1`, the cytotoxicity call is “inactive”.

For the compound `C[C@@H]1CN([C@@H](C)CO)C(=O)c2cccc(NS(=O)(=O)c3cccs3)c2O[C@@H]1CN(C)S(C)(=O)=O`, the cytotoxicity call is “inactive”.

On to `Cc1ccc(S(=O)(=O)N(C)C[C@@H]2Oc3ccc(NS(=O)(=O)c4ccc(F)cc4)cc3C(=O)N([C@@H](C)CO)C[C@H]2C)cc1`, for which the cytotoxicity call was “inactive”.

As for `O=C1c2c(O)cccc2C(C2OC(CO)C(O)C(O)C2O)c2cc(CO)cc(O)c21` (centres undefined), the cytotoxicity call was “active”.

With `C[C@H]1CCCCO[C@H](CN(C)Cc2ccc(Cl)c(Cl)c2)[C@@H](C)CN([C@@H](C)CO)C(=O)c2cc(NC(=O)CCC(F)(F)F)ccc2O1`, the cytotoxicity call is “inactive”.

For the compound `C[C@H]1CCCCO[C@H](CN(C)S(=O)(=O)c2cccs2)[C@@H](C)CN([C@@H](C)CO)C(=O)c2cc(NC(=O)Nc3ccccc3)ccc2O1`, the cytotoxicity call is “inactive”.

Regarding `COc1ccc(CN(C)C[C@@H]2OCCCC[C@@H](C)Oc3ccc(NS(=O)(=O)c4ccc(OC)cc4)cc3C(=O)N([C@@H](C)CO)C[C@H]2C)cc1`, the cytotoxicity call was “inactive”.

For `Cc1ccc(S(=O)(=O)N(C)C[C@@H]2OCCCC[C@@H](C)Oc3ccc(NC(=O)C4CCCCC4)cc3C(=O)N([C@H](C)CO)C[C@@H]2C)cc1`, the cytotoxicity call is “inactive”.

`Cc1cc(C(=O)Nc2cccc3c2O[C@@H](CN(C)C(=O)Nc2c(C)noc2C)[C@@H](C)CN([C@@H](C)CO)C3=O)n(C)n1`: the cytotoxicity call was “inactive”.

`C[C@@H]1CN([C@@H](C)CO)C(=O)c2cc(-c3cccnc3)cnc2O[C@H]1CN(C)C(=O)Nc1ccc2c(c1)OCO2`: the cytotoxicity call was “inactive”.

Turning to `Cc1noc(C)c1NC(=O)N(C)C[C@H]1Oc2ccc(NS(C)(=O)=O)cc2C(=O)N([C@@H](C)CO)C[C@H]1C`, the cytotoxicity call is “inactive”.

With `C=C[C@](C)(O)CCC=C(C)C`, the cytotoxicity call was “inactive”.

With `C[C@H](CO)N1C[C@H](C)[C@H](CN(C)CC2CCCCC2)OCCCC[C@H](C)Oc2ccc(NC(=O)C3CCCCC3)cc2C1=O`, the cytotoxicity call was “inactive”.

`C[C@H]1CCCCO[C@H](CN(C)S(=O)(=O)c2cccs2)[C@@H](C)CN([C@@H](C)CO)C(=O)c2cc(NS(=O)(=O)c3cn(C)cn3)ccc2O1`: the cytotoxicity call is “inactive”.

With `CCN(CC)CCCCNc1ncc2cc(-c3cc(OC)cc(OC)c3)c(NC(=O)NC(C)(C)C)nc2n1`, the cytotoxicity call was “active”.

Consider `C[C@@H]1CN([C@H](C)CO)C(=O)c2cc(NC(=O)CCC(F)(F)F)ccc2O[C@@H]1CN(C)C(=O)Nc1ccc(C(F)(F)F)cc1`, for which the cytotoxicity call is “inactive”.

With `C[C@H](CO)N1C[C@H](C)[C@H](CN(C)S(=O)(=O)c2ccc(F)cc2)OCCCC[C@H](C)Oc2ccc(NC(=O)Nc3ccc(C(F)(F)F)cc3)cc2C1=O`, the cytotoxicity call was “inactive”.

`C[C@@H]1CN([C@@H](C)CO)C(=O)c2cccc(NS(=O)(=O)c3cn(C)cn3)c2O[C@@H]1CN(C)Cc1ccc(C(=O)O)cc1`: the cytotoxicity call is “inactive”.

Take `C[C@H](CO)N1C[C@H](C)[C@H](CN(C)Cc2ccc(C(F)(F)F)cc2)OCCCC[C@H](C)Oc2ccc(NS(=O)(=O)c3ccc(Cl)cc3)cc2C1=O`: the cytotoxicity call is “active”.

For `C[C@@H]1CN([C@@H](C)CO)C(=O)c2cc(NC(=O)CCN3CCOCC3)ccc2O[C@@H]1CN(C)S(=O)(=O)c1ccccc1`, the cytotoxicity call was “inactive”.

In the case of `C[C@H]1CN([C@@H](C)CO)C(=O)Cc2cc(NC(=O)CCN3CCOCC3)ccc2O[C@H]1CN(C)Cc1ccc(C(=O)Nc2ccccc2N)cc1`, the cytotoxicity call was “inactive”.

Consider `O=c1n(-c2ccccc2)c(=O)n2n1CC(COc1ccccc1)=C1[C@@H](CCc3ccccc3)OB(O)C[C@@H]12`, for which the cytotoxicity call is “inactive”.

`O=C1OC(=O)[C@H]2[C@@H]1[C@H]1CC[C@H]2O1`: the cytotoxicity call is “active”.

For the compound `COc1ccc(NC(=O)Nc2ccc3c(c2)C(=O)N([C@H](C)CO)C[C@@H](C)[C@@H](CN(C)Cc2ccc(C(F)(F)F)cc2)O3)cc1`, the cytotoxicity call is “inactive”.

Regarding `C[C@@H]1CCCCO[C@H](CN(C)S(=O)(=O)c2ccc(Cl)cc2)[C@H](C)CN([C@@H](C)CO)C(=O)c2cc(NC(=O)NC3CCCCC3)ccc2O1`, the cytotoxicity call was “inactive”.

As for `Cc1ccc(S(=O)(=O)Nc2ccc3c(c2)CC(=O)N([C@@H](C)CO)C[C@H](C)[C@@H](CN(C)Cc2ccc(Oc4ccccc4)cc2)O3)cc1`, the cytotoxicity call is “active”.

`COCC(=O)Nc1ccc2c(c1)OC[C@H](C)N(Cc1cccc(F)c1)C[C@@H](C)[C@@H](OC)CN(C)C2=O`: the cytotoxicity call was “inactive”.

Regarding `O=C(C[C@@H]1C=C[C@H](NS(=O)(=O)c2ccccc2)[C@H](CO)O1)NCc1ccncn1`, the cytotoxicity call was “inactive”.

In the case of `CN(C[C@@H](O)CN)S(=O)(=O)c1ccccc1`, the cytotoxicity call was “inactive”.

Regarding `C[C@@H]1CCCCO[C@H](CN(C)C(=O)CCCN(C)C)[C@@H](C)CN([C@H](C)CO)C(=O)c2cc(NC(=O)Nc3ccc(F)cc3)ccc2O1`, the cytotoxicity call is “inactive”.

In the case of `C[C@@H]1CCCCO[C@@H](CN(C)S(=O)(=O)c2cn(C)cn2)[C@@H](C)CN([C@H](C)CO)C(=O)c2cc(NS(C)(=O)=O)ccc2O1`, the cytotoxicity call was “inactive”.

In the case of `C[N+](C)(C)[C@@H]1[C@H]2OC[C@H](O)[C@H]2O[C@@H]1O`, the cytotoxicity call was “inactive”.

Take `C[C@H]1CCCCO[C@H](CN(C)C(=O)Nc2ccc(C(F)(F)F)cc2)[C@@H](C)CN([C@@H](C)CO)C(=O)c2cc(NS(=O)(=O)c3ccc(F)cc3)ccc2O1`: the cytotoxicity call was “active”.

`CN(C)CC#Cc1ccc([C@@H]2[C@H]3CN(C(=O)CN(C)C)CCCCN3[C@H]2CO)cc1`: the cytotoxicity call was “inactive”.

For the compound `CC(C)NC(=O)Nc1cccc2c1O[C@H](CN(C)S(=O)(=O)c1ccc(F)cc1)[C@@H](C)CN([C@H](C)CO)C2=O`, the cytotoxicity call was “inactive”.

For the compound `CC1(C)CC(=O)c2c(C(F)(F)F)nn(-c3ccc(C(N)=O)c(N[C@H]4CC[C@H](OC(=O)CN)CC4)c3)c2C1`, the cytotoxicity call is “active”.

Consider `COc1ccc([C@H]2C/C=C\C[C@H](c3cccc(Cl)c3)NC(=O)[C@@H](c3ccccc3)CC(=O)N2)c(OC)c1`, for which the cytotoxicity call is “inactive”.

For the compound `C[C@@H]1CN([C@@H](C)CO)C(=O)Cc2cc(NS(=O)(=O)c3ccc(Cl)cc3)ccc2O[C@@H]1CN(C)C`, the cytotoxicity call is “inactive”.

For the compound `Cc1noc(C)c1NC(=O)Nc1cccc2c1O[C@@H](CN(C)Cc1ccc(C(F)(F)F)cc1)[C@@H](C)CN([C@H](C)CO)C2=O`, the cytotoxicity call was “inactive”.

Regarding `C[C@H](CO)N1C[C@H](C)[C@@H](CN(C)Cc2cccc3c2OCCCO3)OCc2ccccc2-c2c(n(C)c3ccccc23)C1=O`, the cytotoxicity call is “inactive”.

In the case of `C[C@@H]1CCCCO[C@@H](CN(C)S(=O)(=O)c2ccc(Cl)cc2)[C@H](C)CN([C@H](C)CO)C(=O)c2cc(NS(=O)(=O)c3ccc(Cl)cc3)ccc2O1`, the cytotoxicity call was “active”.

With `C[C@@H]1CCCCO[C@@H](CN(C)C(=O)Nc2cccc3ccccc23)[C@@H](C)CN([C@H](C)CO)C(=O)c2cc(NC(=O)c3ccccc3)ccc2O1`, the cytotoxicity call is “inactive”.

On to `C[C@H]1CN([C@@H](C)CO)C(=O)Cc2cc(NC(=O)Cn3cnnn3)ccc2O[C@H]1CN(C)CC1CC1`, for which the cytotoxicity call is “inactive”.

In the case of `C[C@H]1CN([C@@H](C)CO)C(=O)Cc2cc(NC(=O)Cc3cn(C)c4ccccc34)ccc2O[C@@H]1CN(C)Cc1ccc(C(=O)Nc2ccccc2N)cc1`, the cytotoxicity call was “inactive”.

On to `CSc1nn(C)c2cnn(C)c(=O)c12`, for which the cytotoxicity call was “inactive”.

With `C[C@@H]1CCCCO[C@@H](CN(C)Cc2ccc(C(F)(F)F)cc2)[C@@H](C)CN([C@@H](C)CO)C(=O)c2cc(NC(=O)Nc3ccc(C(F)(F)F)cc3)ccc2O1`, the cytotoxicity call is “inactive”.

Regarding `C[C@@H]1CN([C@@H](C)CO)C(=O)c2cccc(NC(=O)CCCCCC(=O)Nc3ccccc3N)c2O[C@H]1CN(C)CC1CCCCC1`, the cytotoxicity call is “inactive”.

Take `C[C@H]1CN([C@@H](C)CO)C(=O)c2cc(NC(=O)Nc3ccc(C(F)(F)F)cc3)ccc2O[C@H]1CN(C)C(=O)Nc1ccc(F)cc1`: the cytotoxicity call is “inactive”.

On to `CC/C(=C\C(=N\O)C(N)=O)[C@@H](C)[N+](=O)[O-]`, for which the cytotoxicity call is “inactive”.

As for `C[C@@H]1CCCCO[C@H](CN(C)C(=O)Nc2cccc3ccccc23)[C@H](C)CN([C@@H](C)CO)C(=O)c2cc(NC(=O)NC3CCCCC3)ccc2O1`, the cytotoxicity call is “active”.

For the compound `C[C@H](CO)N1C[C@H](C)[C@@H](CN(C)C(=O)Nc2cccc3ccccc23)OCCCC[C@H](C)Oc2ccc(NC(=O)CCC(F)(F)F)cc2C1=O`, the cytotoxicity call is “active”.

For `COc1ccc(CN(C)C[C@@H]2OCCCC[C@H](C)Oc3ccc(NS(=O)(=O)c4ccccc4)cc3C(=O)N([C@H](C)CO)C[C@H]2C)cc1`, the cytotoxicity call is “inactive”.

`C[C@H]1CN([C@@H](C)CO)C(=O)Cc2cc(NC(=O)Nc3cccc4ccccc34)ccc2O[C@H]1CN(C)Cc1ccncc1`: the cytotoxicity call was “inactive”.

For `C[C@H](CO)N1C[C@H](C)[C@@H](CN(C)Cc2ccncc2)Oc2ccc(NC(=O)Cn3cnnn3)cc2C1=O`, the cytotoxicity call is “inactive”.

Take `O=C(C[C@@H]1CC[C@@H]2[C@H](COC[C@H](O)CN2S(=O)(=O)c2ccc(Oc3ccccc3)cc2)O1)NC1CCC1`: the cytotoxicity call was “inactive”.

Turning to `C=CCC[C@@H](Cc1ccc(F)cc1)C(=O)OC[C@@H](NC(=O)[C@@H](CC=C)CC(=O)N[C@H](CO)Cc1ccccc1)C(C)(C)C`, the cytotoxicity call is “active”.

With `Cn1cnc(CCNC(=O)C[C@H]2CC[C@@H]3[C@H](COC[C@@H](O)CN3C(=O)Nc3ccc(Cl)cc3)O2)c1`, the cytotoxicity call is “inactive”.

With `COc1ccc(NC(=O)Nc2ccc3c(c2)CC(=O)N([C@H](C)CO)C[C@@H](C)[C@H](CN(C)Cc2ccc(Cl)c(Cl)c2)O3)cc1`, the cytotoxicity call is “active”.

Consider `C[C@@H]1CCCCO[C@@H](CN(C)S(C)(=O)=O)[C@H](C)CN([C@@H](C)CO)C(=O)c2cc(NS(C)(=O)=O)ccc2O1`, for which the cytotoxicity call was “inactive”.

For the compound `COc1ccc(S(=O)(=O)N[C@H]2CC[C@@H](CCNC(=O)CN3CCOCC3)O[C@H]2CO)cc1`, the cytotoxicity call is “inactive”.

Take `C[C@@H]1CN([C@H](C)CO)C(=O)c2cccc(NS(=O)(=O)c3ccc(F)cc3)c2O[C@H]1CN(C)S(=O)(=O)c1ccccc1`: the cytotoxicity call is “inactive”.

As for `NC(=O)CN1CCCCCC1=O`, the cytotoxicity call was “inactive”.
